Experiment [1] has as its target human Retinoid X Receptor beta (RXRb), RXRB (gene 6257) (UniProt P28702). Briefly: ATG_RXRb_TRANS: Attagene TRANS-FACTORIAL HepG2 Assay for human Retinoid X Receptor beta (RXRb) (AID 2283013; active means hit-call score of the fitted dose curve at least 0.9, where 1 is the maximum). In outline:
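Read-out: reporter mRNA induction via RT-PCR plus capillary electrophoresis fluorescence, analysed as signal increase relative to DMSO. Cells were human HepG2, transiently transfected with GAL4-UAS reporter constructs and chimeric receptor-Gal4 fusions, dosed for 24 h.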

Experiment [2] deals with human Thyroid Receptor alpha (THRa1), THRA (gene 7067) (UniProt P10827). Briefly: ATG_THRa1_TRANS: Attagene TRANS-FACTORIAL HepG2 Assay for human Thyroid Receptor alpha (THRa1) (AID 2283014; active means hit-call score of the fitted dose curve at least 0.9, where 1 is the maximum). In outline:
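Measured here is mRNA from a GAL4-UAS reporter in transfected HepG2 cells carrying a Gal4-fused receptor, 24 h post-dose. DMSO served as negative control and baseline.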

Read-out in experiment [3]: E-selectin (Homo sapiens) (UniProt P16581)
Briefly: BSK_3C_Eselectin: BioMAP Diversity Plus: 3C Assay for Eselectin Biomarker Activity (AID 2283015).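 On outcome: cell surface E-selectin protein quantified by ELISA 24 h after dosing.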 Particulars: primary human endothelial cells (HUVEC); actives raise or lower the signal. Put shortly: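 Endpoint derived by bidirectional fitting against DMSO vehicle; signal is ELISA-detected E-selectin from primary HUVEC at 24 h post-dosing, with parallel SRB staining (0.1% SRB, 560 nm) flagging cytotoxicity.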

Read-out in experiment [4]: Interleukin-1 alpha (IL1a), IL1A (gene 3552)
Briefly: BSK_BE3C_IL1a: BioMAP Diversity Plus: BE3C Assay for Interleukin-1 alpha (IL1a) Biomarker Activity (AID 2283016). The following applies: primary human bronchial epithelial cells; actives raise or lower the signal. Put shortly: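 ELISA read-out of IL-1a from human lung bronchial epithelial primary cells, 24 h post-dose. Gain or loss of signal fitted relative to DMSO negative control.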

Read-out in experiment [5]: Monocyte Chemoattractant Protein-1 (MCP1), CCL2 (gene 6347)
Briefly: BSK_3C_MCP1: BioMAP Diversity Plus: 3C Assay for Monocyte Chemoattractant Protein-1 (MCP1) Biomarker Activity (AID 2283017). The following applies: primary human endothelial cells (HUVEC); actives raise or lower the signal. Put shortly:
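Using human vascular primary endothelium, researchers measured MCP-1 by ELISA 24 h after treatment, with DMSO serving as negative control for bidirectional fitting.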

Read-out in experiment [6]: Monocyte Chemoattractant Protein-1 (MCP1), CCL2 (gene 6347)
Briefly: BSK_4H_MCP1: BioMAP Diversity Plus: 4H Assay for Monocyte Chemoattractant Protein-1 (MCP1) Biomarker Activity (AID 2283018). Particulars: primary human endothelial cells (HUVEC); actives raise or lower the signal. Put shortly: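 HUVEC primary cells, 24 h post-dose, MCP-1 by ELISA. Gain or loss of signal fitted bidirectionally vs DMSO baseline. Cytotoxicity: SRB stain (0.1% after 10% TCA fixation), read 560 nm, parallel cultures.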

Read-out in experiment [7]: Human Leukocyte Antigen - DR isotype (HLADR), HLA-DRA (gene 3122)
Briefly: BSK_3C_HLADR: BioMAP Diversity Plus: 3C Assay for Human Leukocyte Antigen - DR isotype (HLADR) Biomarker Activity (AID 2283019).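 On outcome: ELISA of cell-surface HLA-DR on HUVEC 24 h after dosing.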 Particulars: primary human endothelial cells (HUVEC); actives raise or lower the signal. Put shortly:
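Compound added to primary HUVEC cultures, 24 h incubation, then HLA-DR determined by ELISA; endpoint derived by bidirectional fitting relative to DMSO negative control.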

Read-out in experiment [8]: Monokine induced gamma interferon (MIG), CXCL9 (gene 4283)
Briefly: BSK_3C_MIG: BioMAP Diversity Plus: 3C Assay for Monokine induced gamma interferon (MIG) Biomarker Activity (AID 2283021).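 On AC50: MIG protein level measured by immunoassay in the treated endothelial cultures.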 Particulars: primary human endothelial cells (HUVEC); actives raise or lower the signal. In outline: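 HUVEC, 3C system; 24 h chemical exposure; MIG by ELISA; bidirectional fit vs DMSO baseline.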

Experiment [9] addresses human Vitamin D Receptor (VDR), VDR (gene 7421) (UniProt P11473). Briefly: ATG_VDR_TRANS: Attagene TRANS-FACTORIAL HepG2 Assay for human Vitamin D Receptor (VDR) (AID 2283022; active means hit-call score of the fitted dose curve at least 0.9, where 1 is the maximum). In outline:
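Multiplexed TRANS reporter in HepG2; 24 h treatment; reporter mRNA by RT-PCR plus capillary electrophoresis; upregulation scored relative to DMSO.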

The nature of experiment [10]: BSK_3C_SRB: Viability Assessment in the BioMAP Diversity Plus: 3C Assay (AID 2283023).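 Further: cells read 24 h after compound dosing; fitted both ways against DMSO so a hit may be signal rise or drop.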 The following applies: primary human endothelial cells (HUVEC). Put shortly:
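Overt cytotoxicity is gauged in parallel confluent HUVEC cultures by SRB total-protein staining at the time of biomarker measurement, 24 h after dosing. Gain or loss of signal is fitted versus DMSO.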

Read-out in experiment [11]: Matrix Metallopeptidase 1 (MMP1), MMP1 (gene 4312)
Briefly: BSK_BE3C_MMP1: BioMAP Diversity Plus: BE3C Assay for Matrix Metallopeptidase 1 (MMP1) Biomarker Activity (AID 2283024). The following applies: primary human bronchial epithelial cells; actives raise or lower the signal. In outline: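 ELISA read-out of MMP1 in human lung bronchial epithelial primary cultures, 24 h post-dose; bidirectional curve fit vs DMSO baseline, gain or loss of signal scored.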

A short description of experiment [12]: BSK_3C_Vis: BioMAP Diversity Plus: 3C Assay for Morphology Visualization (AID 2283025).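 Further: fitted both ways so gain or loss versus DMSO counts.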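 On AC50: light microscopy image of cell morphology used as background control.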 The following applies: primary human endothelial cells (HUVEC). In outline:
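HUVEC, 3C system; light microscopy of morphology at 24 h post-dose. Bidirectional fit vs DMSO baseline. Secondary readout, background-control function.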

Read-out in experiment [13]: Pselectin, SELP (gene 6403)
Briefly: BSK_4H_Pselectin: BioMAP Diversity Plus: 4H Assay for Pselectin Biomarker Activity (AID 2283026). The following applies: primary human endothelial cells (HUVEC); actives raise or lower the signal. In outline:
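HUVEC, 24 h chemical exposure; P-selectin read by ELISA. Bidirectional curve fit vs DMSO baseline; gain or loss of signal scored.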

Experiment [14] in a line: BSK_4H_SRB: Viability Assessment in the BioMAP Diversity Plus: 4H Assay (AID 2283027).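 Further: cells exposed to compound for 24 h before staining.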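 On AC50: curves fitted both ways versus DMSO so AC50 may be loss or gain.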 Particulars: primary human endothelial cells (HUVEC). Put shortly:
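Cytotoxicity readout: sulforhodamine B (0.1%) staining of total protein after 10% TCA fixation, measured at 560 nm in human umbilical vein endothelium at 24 h. DMSO set the baseline; fitting was bidirectional.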

The nature of experiment [15]: BSK_BE3C_SRB: Viability Assessment in the BioMAP Diversity Plus: BE3C Assay (AID 2283028).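 Further: measured 24 h after chemical dosing.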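 On AC50: fitted both ways so AC50 may mark signal gain or loss versus DMSO.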 The following applies: primary human bronchial epithelial cells. Put shortly:
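SRB total-protein staining (0.1%, after TCA fixation) of chemically dosed human bronchial epithelial primary cells at 24 h; DMSO serves as the negative control for bidirectional curve fitting.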

Read-out in experiment [16]: Thrombomodulin, THBD (gene 7056)
Briefly: BSK_3C_Thrombomodulin: BioMAP Diversity Plus: 3C Assay for Thrombomodulin Biomarker Activity (AID 2283029). Particulars: primary human endothelial cells (HUVEC); actives raise or lower the signal. In outline: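 HUVEC, 3C conditions; compound 24 h; thrombomodulin by ELISA; bidirectional curve fit vs DMSO baseline; parallel SRB total-protein staining for cytotoxicity.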

Read-out in experiment [17]: Urokinase-type plasminogen activator receptor (uPAR), PLAUR (gene 5329)
Briefly: BSK_4H_uPAR: BioMAP Diversity Plus: 4H Assay for Urokinase-type plasminogen activator receptor (uPAR) Biomarker Activity (AID 2283030). The following applies: primary human endothelial cells (HUVEC); actives raise or lower the signal. In outline: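 Endpoint derived via bidirectional curve fitting against DMSO baseline; readout was ELISA detection of uPAR on umbilical vein endothelial cells at 24 h post-treatment, with SRB-stained parallel cultures assessing cytotoxicity.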

Read-out in experiment [18]: Vascular endothelial growth factor receptor 2 (Homo sapiens) (UniProt P35968)
Briefly: BSK_4H_VEGFRII: BioMAP Diversity Plus: 4H Assay for Vascular endothelial growth factor receptor 2 (VEGFR2) Biomarker Activity (AID 2283031).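 On AC50: cell-surface VEGFR2 protein level quantified by ELISA.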 The following applies: primary human endothelial cells (HUVEC); actives raise or lower the signal. Put shortly: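 In this multiplexed HUVEC system, biomarker ELISA was performed after 24 h chemical exposure. Parallel SRB staining (TCA fixation, 560 nm) tracked cytotoxicity; DMSO served as baseline.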

The target in experiment [19] is Retinoic acid receptor RXR-alpha (Homo sapiens) (UniProt P19793). Briefly: ATG_RXRa_TRANS: Attagene TRANS-FACTORIAL HepG2 Assay for human Retinoid X Receptor alpha (RXRa) (AID 2283012; active means hit-call score of the fitted dose curve at least 0.9, where 1 is the maximum). Put shortly:
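Read-out: fluorescent reporter-transcript fragments quantified by capillary electrophoresis after RT-PCR. Transiently transfected HepG2 cells carrying GAL4-UAS reporters and NR-GAL4 chimeras were exposed to chemical for 24 h; activity scored as increase over DMSO.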

Read-out in experiment [20]: Interleukin-8 (IL8), CXCL8 (gene 3576)
Briefly: BSK_3C_IL8: BioMAP Diversity Plus: 3C Assay for Interleukin-8 (IL8) Biomarker Activity (AID 2283020). Particulars: primary human endothelial cells (HUVEC); actives raise or lower the signal. In outline:
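HUVEC, 3C stimulation; 24 h compound exposure; IL-8 read by ELISA; gain or loss of signal fitted relative to DMSO control.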

Results filed as inconclusive are left out. Activity calls are given as the source filed them. How the source made its calls, unless noted: active means hit-call score of the fitted dose curve at least 0.9, where 1 is the maximum; inactive means score below 0.9.

Sequence of E-selectin (Homo sapiens) (P16581 whole entry, looked up): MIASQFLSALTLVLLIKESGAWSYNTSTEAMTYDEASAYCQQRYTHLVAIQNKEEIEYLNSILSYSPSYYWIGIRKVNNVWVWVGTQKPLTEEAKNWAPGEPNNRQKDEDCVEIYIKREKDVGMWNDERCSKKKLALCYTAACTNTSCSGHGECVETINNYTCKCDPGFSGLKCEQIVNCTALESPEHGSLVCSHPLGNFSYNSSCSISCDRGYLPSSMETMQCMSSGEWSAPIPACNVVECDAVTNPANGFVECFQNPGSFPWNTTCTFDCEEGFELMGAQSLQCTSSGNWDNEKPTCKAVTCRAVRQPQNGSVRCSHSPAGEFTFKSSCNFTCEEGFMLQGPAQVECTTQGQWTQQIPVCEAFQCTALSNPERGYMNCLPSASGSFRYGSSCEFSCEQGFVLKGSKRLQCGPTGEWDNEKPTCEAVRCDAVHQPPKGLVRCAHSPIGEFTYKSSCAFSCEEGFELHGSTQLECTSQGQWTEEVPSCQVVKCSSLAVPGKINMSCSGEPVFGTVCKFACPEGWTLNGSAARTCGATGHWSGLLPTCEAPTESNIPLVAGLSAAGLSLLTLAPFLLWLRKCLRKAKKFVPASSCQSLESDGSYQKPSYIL
Sequence of human Thyroid Receptor alpha (THRa1), THRA (gene 7067) (P10827 whole entry, looked up, the tested form may be a part): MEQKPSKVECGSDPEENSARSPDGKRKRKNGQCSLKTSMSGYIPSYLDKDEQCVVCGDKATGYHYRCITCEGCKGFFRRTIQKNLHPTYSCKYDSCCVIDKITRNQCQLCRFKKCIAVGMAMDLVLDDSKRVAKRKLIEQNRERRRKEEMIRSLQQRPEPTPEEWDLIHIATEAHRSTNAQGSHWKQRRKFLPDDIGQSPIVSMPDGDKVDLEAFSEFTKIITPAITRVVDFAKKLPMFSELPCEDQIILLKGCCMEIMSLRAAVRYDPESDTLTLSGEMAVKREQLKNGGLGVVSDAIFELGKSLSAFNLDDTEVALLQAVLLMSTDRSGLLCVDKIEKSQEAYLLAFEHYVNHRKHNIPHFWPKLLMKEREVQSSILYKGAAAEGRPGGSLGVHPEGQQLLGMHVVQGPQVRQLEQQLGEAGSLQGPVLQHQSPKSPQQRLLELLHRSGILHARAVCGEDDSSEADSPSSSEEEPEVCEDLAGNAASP
Sequence of human Retinoid X Receptor beta (RXRb), RXRB (gene 6257) (P28702 whole entry, looked up, the tested form may be a part): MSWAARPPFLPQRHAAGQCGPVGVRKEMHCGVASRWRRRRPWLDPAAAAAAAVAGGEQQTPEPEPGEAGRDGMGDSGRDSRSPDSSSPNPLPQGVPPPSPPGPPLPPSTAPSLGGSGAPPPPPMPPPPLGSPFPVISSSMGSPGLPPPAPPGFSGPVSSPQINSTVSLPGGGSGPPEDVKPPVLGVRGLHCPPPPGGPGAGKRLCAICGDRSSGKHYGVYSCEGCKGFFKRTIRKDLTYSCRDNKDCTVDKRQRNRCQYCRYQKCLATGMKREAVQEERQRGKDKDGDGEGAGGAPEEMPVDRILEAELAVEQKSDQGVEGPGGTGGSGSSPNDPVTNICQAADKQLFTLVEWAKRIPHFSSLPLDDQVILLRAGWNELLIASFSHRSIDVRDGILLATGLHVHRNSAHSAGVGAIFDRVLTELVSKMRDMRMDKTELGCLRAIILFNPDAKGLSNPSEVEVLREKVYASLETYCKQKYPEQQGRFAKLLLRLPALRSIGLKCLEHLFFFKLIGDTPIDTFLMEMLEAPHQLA
Sequence of human Vitamin D Receptor (VDR), VDR (gene 7421) (P11473 whole entry, looked up): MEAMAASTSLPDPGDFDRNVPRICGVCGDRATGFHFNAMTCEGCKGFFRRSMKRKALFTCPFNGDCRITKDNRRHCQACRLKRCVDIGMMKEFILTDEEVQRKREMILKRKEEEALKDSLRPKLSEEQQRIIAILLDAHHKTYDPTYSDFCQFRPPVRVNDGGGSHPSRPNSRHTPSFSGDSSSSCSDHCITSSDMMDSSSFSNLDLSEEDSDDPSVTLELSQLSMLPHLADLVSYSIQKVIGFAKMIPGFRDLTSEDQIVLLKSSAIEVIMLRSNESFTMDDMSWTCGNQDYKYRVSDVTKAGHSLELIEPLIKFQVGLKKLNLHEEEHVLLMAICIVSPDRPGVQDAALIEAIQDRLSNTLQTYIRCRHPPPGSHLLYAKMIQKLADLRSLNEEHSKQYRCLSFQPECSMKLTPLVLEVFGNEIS
Sequence of Retinoic acid receptor RXR-alpha (Homo sapiens) (P19793 whole entry, looked up, the tested form may be a part): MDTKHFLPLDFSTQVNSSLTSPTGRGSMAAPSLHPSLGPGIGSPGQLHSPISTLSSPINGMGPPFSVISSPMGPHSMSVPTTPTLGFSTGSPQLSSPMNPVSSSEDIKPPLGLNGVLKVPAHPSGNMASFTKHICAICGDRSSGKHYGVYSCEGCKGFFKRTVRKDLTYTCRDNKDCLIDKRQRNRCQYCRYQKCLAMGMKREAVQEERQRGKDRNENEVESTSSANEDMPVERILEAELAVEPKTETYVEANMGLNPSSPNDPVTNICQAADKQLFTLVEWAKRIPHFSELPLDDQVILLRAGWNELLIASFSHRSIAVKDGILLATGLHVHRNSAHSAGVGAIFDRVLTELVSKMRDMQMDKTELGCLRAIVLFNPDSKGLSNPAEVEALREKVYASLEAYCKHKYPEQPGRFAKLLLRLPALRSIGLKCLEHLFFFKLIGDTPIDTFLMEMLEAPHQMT

Take `CSC(=O)c1cccc2nnsc12`: the compound was classed as inactive in [1], in [2], in experiment [3], in experiment [4], in experiment [5] and in experiment [6]. Further, the outcome in experiment [7], in experiment [8], in experiment [9], in experiment [10], in [11] and in [12] was inactive. Also, the outcome in experiment [13], in experiment [14], in experiment [15], in experiment [16], in experiment [17] and in experiment [18] was inactive.
Regarding `CCOC(=O)C(C)Oc1ccc(Oc2cnc3cc(Cl)ccc3n2)cc1` (configuration not stated), the compound was called inactive in experiment [19], in experiment [1], in [3], in [4], in experiment [5] and in experiment [6]. In addition, the outcome in experiment [7], in experiment [8], in [10], in experiment [11], in experiment [12] and in [13] was inactive. Besides, the outcome in experiment [14], in experiment [15], in experiment [16], in experiment [17] and in experiment [18] was inactive.
For the compound `CC(C)CCCCCCc1ccc(O)cc1`, the AC50 (commonly the midpoint of the concentration-response curve, whichever way the signal moves) in experiment [19] is 12.3 µM (active) [middle of 4 runs]; in experiment [3], 8.72 µM (active); in experiment [4], 26.7 µM (active); in experiment [5], 9.8 µM (active); in experiment [6], 7.07 µM (active); in experiment [7], 9.6 µM (active). Further, the half-maximal activity concentration (AC50) is 8.53 µM (active) in experiment [8]; 9.24 µM (active) in experiment [10]; 32 µM (active) in [11]; 5.31 µM (active) in experiment [12]; 9.15 µM (active) in [13]; 6.94 µM (active) in experiment [14]. Further, the half-maximal activity concentration (AC50) in experiment [15] was 36 µM (active); in [16], 20 µM (active); in experiment [17], 9.57 µM (active); in experiment [18], 5.29 µM (active). Moreover, the result in experiment [2] and in experiment [9] was inactive.
Regarding `CCCCCCC(C)OC(=O)COc1nc(F)c(Cl)c(N)c1Cl` (configuration not stated), the half-maximal activity concentration (AC50) in [3] was 31.4 µM (active); in experiment [5], 30.8 µM (active); in [6] it was 32.3 µM (active); in experiment [7], 31.6 µM (active); in experiment [20], 36.5 µM (active); in experiment [8] it was 37.7 µM (active). Further, the AC50 in experiment [10] was 30.1 µM (active); in experiment [12], 29.4 µM (active); in experiment [13] it was 30.8 µM (active); in [14], 34.5 µM (active); in experiment [17] it was 31.2 µM (active); in experiment [18], 31.9 µM (active). Further, the outcome in experiment [4], in experiment [9], in [11], in [15] and in experiment [16] was inactive.
As to `O=C(O)c1ccccc1`, the call in experiment [19], in [1], in [3], in experiment [4], in [5] and in experiment [6] was inactive. Moreover, the outcome in experiment [7], in experiment [8], in experiment [9], in experiment [10], in experiment [11] and in [12] was inactive. Further, the result in [13], in [14], in experiment [15], in experiment [16], in experiment [17] and in experiment [18] was inactive.
Turning to `CCCCC(CC)CN1C(=O)C2C3C=CC(C3)C2C1=O` (configuration not stated), the result in [19], in experiment [1], in experiment [3], in experiment [4], in experiment [5] and in experiment [8] was inactive. The result in [12], in experiment [13], in experiment [14], in experiment [16], in experiment [17] and in experiment [18] was inactive. The concentration at half-maximal activity (AC50) in [6] was 19.2 µM (active); in experiment [7], 30.6 µM (active); in experiment [10] it was 16.9 µM (active); in experiment [11], 15.9 µM (active); in [15], 17.3 µM (active).
As to `COC(=O)c1ccccc1C(=O)O`, the outcome in experiment [2], in experiment [3], in experiment [4], in [5], in experiment [6] and in [20] was inactive. The result in experiment [8], in experiment [10], in experiment [11], in experiment [12], in [13] and in experiment [14] was inactive. The outcome in experiment [15], in experiment [16], in [17] and in experiment [18] was inactive. Besides, the AC50 in experiment [7] is 9.98 µM (active).

The values are drawn from PubChem BioAssay (EPA / NIEHS).
